# According to PubChem BioAssay (Tox21):
# Inconclusive results are not listed. The source made the active and inactive calls. Unless noted, the call rests on the fitted dose curve; in most records, active means well fitted curve in the direction sought with a large enough effect in the repeat runs; inconclusive means weak or mixed curves; inactive means no such curve, though single readings can be large; an effect the other way counts as inactive or inconclusive.
# Tested on: not listed separately
# Assay: qHTS assay to identify small molecule antagonists of the retinoid-related orphan receptor gamma (ROR-gamma) signaling pathway - cell viability counter screen (AID 1159520); further: on the % scale 0 is the no-effect control and ±100 the full control effect; nearly all actives have a fitted effect of over 50% in size
# Conditions: Tet-on RORgamma CHO cells viability, ATP luminescence, 16 h; series mostly up to 92.4 µM
# Procedure, shortened: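 Tet-on ROR gamma CHO cells were given compounds for 2 hr, then doxycycline hyclate at 1 uM final, and incubated 16 hr at 37 C. Viability was measured as ATP content by CellTiter-Glo luminescence.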
Compound,outcome,"activity, negative = cytotoxicity"
CCOC(=O)COc1ccc2c(C)c(CCN(CC)CC)c(=O)oc2c1Cl,inactive,–
CCCCCCC(O)CO (centres undefined),inactive,–
NCC1CCC(C(=O)Oc2ccc(CCC(=O)O)cc2)CC1 (centres undefined),inactive,–
OCCC(F)(F)C(F)(F)C(F)(F)C(F)(F)C(F)(F)C(F)(F)F,inactive,–
CCOC(=O)CC(C(C)=O)C(C)=O,inactive,–
CCCCCCCCOCCC#N,inactive,–
CC(=O)OC/C=C(/C)CCC=C(C)C,inactive,–
CN(C)CCCN(C)C,–,11.1% [at 8.39 µM] (inactive)
CCCC(=O)C(CC)Sc1ccoc1C (centres undefined),inactive,–
CCCCCCCCCCCBr,inactive,–
Clc1cc(Cl)c(Cl)c(Cl)c1Cl,inactive,–
CCCCN=C(N)N=C(N)N,inactive,–
COC(=O)c1c(C)cc(O)c(C)c1O,inactive,–
CC(C)(C)C(=O)CCc1ccc(Cl)cc1,inactive,–
Cc1ccccc1C#N,inactive,–
CC(C)(C)c1ccc(N)cc1,inactive,–
COc1cc(OC)cc(OC)c1,inactive,–
Cc1ccc(Br)cc1,inactive,–
C=CCON/C(CCC)=C1\C(=O)CC(C)(C)C(C(=O)OC)=C1O,inactive,–

Compound,outcome,"activity, negative = cytotoxicity"
C[C@@H]1CCC[C@H](C)N1CCCC(O)(c1ccccc1)c1ccccn1 (some centres undefined),inactive,–
NNC(=O)OCc1ccccc1,inactive,–
CC(C)(C)c1ccc(C(=O)CCCCl)cc1,inactive,–
C[C@@H](CN1CC(=O)NC(=O)C1)N1CC(=O)NC(=O)C1,inactive,–
CC(C)(O)CCCC1=CCC(C=O)CC1 (centres undefined),inactive,–
O=C(c1ccccc1)c1cccc(O)c1,inactive,–
O=CN1CCCCC1,inactive,–
CN1C(CCl)Nc2cc(Cl)c(S(N)(=O)=O)cc2S1(=O)=O (centres undefined),inactive,–
CCOCCOCCOC(C)=O,inactive,–
Cc1ccc(OC(=O)CC(C)C)cc1,inactive,–
COC(C)(C)CC(C)=O,inactive,–
CCCOc1ccc(C(=O)OCCN(CC)CC)cc1N,inactive,–
CC[N+](C)(CC)CC,inactive,–
Nc1nc(Cl)cc(Cl)n1,inactive,–
O=Cc1ccc(C(=O)O)cc1,inactive,–
O=P(O)(O)C(O)(Cc1cccnc1)P(=O)(O)O,inactive,–
CCCCCCCCC1CO1 (centres undefined),inactive,–
COc1cc2nc(N3CCN(C(=O)C4CCCO4)CC3)nc(N)c2cc1OC (centres undefined),inactive,–
CCCCCCCCCCCCCCCC(=O)OC,–,1.29% [at 19 µM] (inactive)

# Target: Nuclear receptor ROR-gamma (Homo sapiens) (UniProt P51449)
# Assay: qHTS assay to identify small molecule antagonists of the retinoid-related orphan receptor gamma (ROR-gamma) signaling pathway (AID 1159521;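 further: CHO cells with doxycycline inducible ROR-gamma driving an RORE luciferase reporter; top concentration of the series differs between compounds; on the % scale 0 is the no-effect control and ±100 the full control effect; nearly all actives have a fitted effect of over 50% in size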)
# Conditions: Tet-on RORgamma CHO cells, RORE-luciferase, 16 h; series mostly up to 92.4 µM
# Procedure, shortened: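 Cells were plated, rested 4 h at 37 C, exposed to compounds for 2 h, then given 1 uM final doxycycline hyclate to induce RORγ expression. After 16 h, ONE-Glo luminescence from the ROR response element reporter was measured.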
Compound,outcome,"activity change, negative = inhibition"
CCOC(=O)COc1ccc2c(C)c(CCN(CC)CC)c(=O)oc2c1Cl,inactive,–
CCCCCCC(O)CO (centres undefined),inactive,–
NCC1CCC(C(=O)Oc2ccc(CCC(=O)O)cc2)CC1 (centres undefined),inactive,–
OCCC(F)(F)C(F)(F)C(F)(F)C(F)(F)C(F)(F)C(F)(F)F,inactive,–
CCOC(=O)CC(C(C)=O)C(C)=O,inactive,–
CCCCCCCCOCCC#N,inactive,–
CC(=O)OC/C=C(/C)CCC=C(C)C,inactive,–
CN(C)CCCN(C)C,–,-7.64% [at 8.39 µM] (inactive)
CCCC(=O)C(CC)Sc1ccoc1C (centres undefined),inactive,–
CCCCCCCCCCCBr,inactive,–
Clc1cc(Cl)c(Cl)c(Cl)c1Cl,inactive,–
CCCCN=C(N)N=C(N)N,inactive,–
COC(=O)c1c(C)cc(O)c(C)c1O,inactive,–
CC(C)(C)C(=O)CCc1ccc(Cl)cc1,inactive,–
Cc1ccccc1C#N,inactive,–
CC(C)(C)c1ccc(N)cc1,inactive,–
COc1cc(OC)cc(OC)c1,inactive,–
Cc1ccc(Br)cc1,inactive,–
C=CCON/C(CCC)=C1\C(=O)CC(C)(C)C(C(=O)OC)=C1O,inactive,–

Compound,outcome,"activity change, negative = inhibition"
C[C@@H]1CCC[C@H](C)N1CCCC(O)(c1ccccc1)c1ccccn1 (some centres undefined),inactive,–
NNC(=O)OCc1ccccc1,inactive,–
CC(C)(C)c1ccc(C(=O)CCCCl)cc1,inactive,–
C[C@@H](CN1CC(=O)NC(=O)C1)N1CC(=O)NC(=O)C1,inactive,–
CC(C)(O)CCCC1=CCC(C=O)CC1 (centres undefined),inactive,–
O=C(c1ccccc1)c1cccc(O)c1,inactive,–
O=CN1CCCCC1,inactive,–
CN1C(CCl)Nc2cc(Cl)c(S(N)(=O)=O)cc2S1(=O)=O (centres undefined),inactive,–
CCOCCOCCOC(C)=O,inactive,–
Cc1ccc(OC(=O)CC(C)C)cc1,inactive,–
COC(C)(C)CC(C)=O,inactive,–
CCCOc1ccc(C(=O)OCCN(CC)CC)cc1N,inactive,–
CC[N+](C)(CC)CC,inactive,–
Nc1nc(Cl)cc(Cl)n1,inactive,–
O=Cc1ccc(C(=O)O)cc1,inactive,–
O=P(O)(O)C(O)(Cc1cccnc1)P(=O)(O)O,inactive,–
CCCCCCCCC1CO1 (centres undefined),inactive,–
COc1cc2nc(N3CCN(C(=O)C4CCCO4)CC3)nc(N)c2cc1OC (centres undefined),inactive,–
CCCCCCCCCCCCCCCC(=O)OC,–,7.03% [at 19 µM] (inactive)

# Tested on: not listed separately
# Assay: qHTS assay to identify small molecule agonists of the AP-1 signaling pathway - cell viability counter screen (AID 1159525; calls by dose curve; further: nearly all actives have a fitted effect of over 55% in size)
# Conditions: ME-180 (cervical carcinoma) AP-1-bla cells viability, ATP luminescence, 5 h; series mostly up to 76.8 µM
# Procedure, shortened: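 Same-well cytotoxicity counter screen of the Tox21 10K library in ME-180 cells. The readout is ATP-dependent luminescence after 5 h compound treatment. Data are normalised to DMSO and tetra n-octyl ammonium bromide controls.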
Compound,outcome,"viability change, negative = cytotoxic"
CCOC(=O)COc1ccc2c(C)c(CCN(CC)CC)c(=O)oc2c1Cl,inactive,–
CCCCCCC(O)CO (centres undefined),inactive,–
NCC1CCC(C(=O)Oc2ccc(CCC(=O)O)cc2)CC1 (centres undefined),inactive,–
OCCC(F)(F)C(F)(F)C(F)(F)C(F)(F)C(F)(F)C(F)(F)F,inactive,–
CCOC(=O)CC(C(C)=O)C(C)=O,inactive,–
CCCCCCCCOCCC#N,inactive,–
CC(=O)OC/C=C(/C)CCC=C(C)C,inactive,–
CN(C)CCCN(C)C,–,-0.503% [at 6.97 µM] (inactive)
CCCC(=O)C(CC)Sc1ccoc1C (centres undefined),inactive,–
CCCCCCCCCCCBr,inactive,–
Clc1cc(Cl)c(Cl)c(Cl)c1Cl,inactive,–
CCCCN=C(N)N=C(N)N,inactive,–
COC(=O)c1c(C)cc(O)c(C)c1O,inactive,–
CC(C)(C)C(=O)CCc1ccc(Cl)cc1,inactive,–
Cc1ccccc1C#N,inactive,–
CC(C)(C)c1ccc(N)cc1,inactive,–
COc1cc(OC)cc(OC)c1,inactive,–
Cc1ccc(Br)cc1,inactive,–
C=CCON/C(CCC)=C1\C(=O)CC(C)(C)C(C(=O)OC)=C1O,inactive,–

Compound,outcome,"viability change, negative = cytotoxic"
C[C@@H]1CCC[C@H](C)N1CCCC(O)(c1ccccc1)c1ccccn1 (some centres undefined),inactive,–
NNC(=O)OCc1ccccc1,inactive,–
CC(C)(C)c1ccc(C(=O)CCCCl)cc1,inactive,–
C[C@@H](CN1CC(=O)NC(=O)C1)N1CC(=O)NC(=O)C1,inactive,–
CC(C)(O)CCCC1=CCC(C=O)CC1 (centres undefined),inactive,–
O=C(c1ccccc1)c1cccc(O)c1,inactive,–
O=CN1CCCCC1,inactive,–
CN1C(CCl)Nc2cc(Cl)c(S(N)(=O)=O)cc2S1(=O)=O (centres undefined),inactive,–
CCOCCOCCOC(C)=O,inactive,–
Cc1ccc(OC(=O)CC(C)C)cc1,inactive,–
COC(C)(C)CC(C)=O,inactive,–
CCCOc1ccc(C(=O)OCCN(CC)CC)cc1N,inactive,–
CC[N+](C)(CC)CC,inactive,–
Nc1nc(Cl)cc(Cl)n1,inactive,–
O=Cc1ccc(C(=O)O)cc1,inactive,–
O=P(O)(O)C(O)(Cc1cccnc1)P(=O)(O)O,inactive,–
CCCCCCCCC1CO1 (centres undefined),inactive,–
COc1cc2nc(N3CCN(C(=O)C4CCCO4)CC3)nc(N)c2cc1OC (centres undefined),inactive,–
CCCCCCCCCCCCCCCC(=O)OC,–,-12.9% [at 15.8 µM] (inactive)
